# Data published in PubChem BioAssay (Tox21).
# Records with an inconclusive call do not appear. A call without a number means that no potency is given here. Active and inactive are the calls of the source. The call rests on the fitted dose curve; in most records, active means well fitted cell-killing curve with a large enough effect in the repeat runs; inconclusive means weak or mixed curves; inactive means flat fitted curve, though single readings scatter.
# Test: qHTS assay to identify small molecule antagonists of the TGF-beta/Smad signaling pathway - cell viability counter screen (AID 1346824); further: nearly all actives have a fitted effect of over 50% in size
# Details: SBE-bla HEK293T viability, CellTiter-Glo luminescence; series mostly up to 76.8 µM
# Outline: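 Cytotoxicity counter-screen run in the same wells as the beta-lactamase Smad reporter read: CellTiter-Glo luminescence after 30 min at room temperature. HEK 293T SBE-bla cells had 5 hr compound exposure at 37 C with TGF-beta1 (0.25 ng/mL stock).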
# Potency means the concentration at half of the fitted maximal effect.
row,Structure (SMILES),Potency
1,Clc1ccc(C(Cn2ccnc2)OCc2ccc(Sc3ccccc3)cc2)c(Cl)c1 (stereo not given),inactive
2,NC(=O)CC[C@@H]1NC(=O)[C@H](Cc2ccccc2)NC(=O)[C@H](Cc2ccc(O)cc2)NC(=O)CCSSC[C@@H](C(=O)N2CCC[C@H]2C(=O)N[C@@H](CCCN=C(N)N)C(=O)NCC(N)=O)NC(=O)[C@H](CC(N)=O)NC1=O,inactive
3,O=CC=C(c1ccccc1)c1ccccc1,inactive
4,O=C(c1ccc(O)cc1O)c1ccc(O)cc1O,inactive
5,CCC1OCC(COc2ccc(Oc3ccccc3)cc2)O1 (stereo not given),inactive
6,Cc1nc(-c2ccc3c(c2)CCN(CCC2CCC(NC(=O)/C=C/c4ccc(F)cc4)CC2)CC3)no1 (stereo not given),inactive
7,O=C(Oc1ccccc1)c1ccccc1C(=O)Oc1ccccc1,inactive
8,C[C@H]1[C@H]2CC[C@H]3[C@@H]4CC=C5C[C@@H](N(C)C)CC[C@]5(C)[C@H]4CC[C@]23CN1C,inactive
9,Cc1c(C)c2c(c(C)c1O)CCC(C)(COc1ccc(CC3SC(=O)NC3=O)cc1)O2 (stereo not given),inactive
10,CCCCCCCCCCC=O,inactive
11,CSc1cnc(C)cn1,inactive
12,Cc1cccc(N(C)C(=S)Oc2ccc3c(c2)C2CCC3C2)c1 (stereo not given),inactive
13,CCCCCCCC(=O)[O-].CCCCCCCC(=O)[O-].[Zn+2],inactive
14,O=Cc1cc(O)ccc1Br,inactive
15,O=c1cccccc1O,inactive
16,COC(=O)c1cc(Cl)ccc1OC,inactive
17,CCOC(=O)O[C@]1(C(=O)OCCl)CC[C@H]2[C@@H]3CCC4=CC(=O)C=C[C@]4(C)[C@H]3[C@@H](O)C[C@@]21C,inactive
18,Cc1cc(O)c(Cl)c(C)c1Cl,inactive

row,Structure (SMILES),Potency
1,C[n+]1cc2c3c(ccc2c2ccc4cc5c(cc4c21)OCO5)OCO3,4.65 µM (active)
2,CCCCN1CCCC[C@H]1C(=O)Nc1c(C)cccc1C,inactive
3,CC[C@H](c1ccc(O)cc1)[C@@H](CC)c1ccc(O)cc1,inactive
4,COc1cccc(N)c1,inactive
5,COc1ccc(-c2ccc3cc(C(=O)O)ccc3c2)cc1C12CC3CC(CC(C3)C1)C2,inactive
6,NNc1nc(-c2ccc(N)cc2)cs1,inactive
7,Oc1ccc(N=Nc2ccccc2)cc1,inactive
8,CCC(N)(CO)CO,inactive
9,O=C1C=CC(=O)N1c1ccc(Cc2ccc(N3C(=O)C=CC3=O)cc2)cc1,inactive
10,CN(C)CCCOC1(Cc2ccccc2)CCCCCC1,inactive
11,C/C=C(\C)C(=O)OCc1ccccc1,inactive
12,CCc1oc2ccccc2c1C(=O)c1cc(Br)c(O)c(Br)c1,inactive
13,N#CSc1ccc(N)c([N+](=O)[O-])c1,inactive
14,CCCCCCCCCCCCCCCC(=O)OC[C@H](O)[C@H]1OC(=O)C(O)=C1O,inactive
15,O=C(NO)C1(NS(=O)(=O)c2ccc(Oc3ccc(F)cc3)cc2)CCOCC1,inactive
16,Cc1c(C)c2c(c(C)c1OC(=O)CCC(=O)O)CC[C@@](C)(CCC[C@H](C)CCC[C@H](C)CCCC(C)C)O2,inactive
17,NNC(=O)c1cccc(C(=O)NN)c1,inactive
